The values below come from PubChem BioAssay (NCATS).

Common to all, as to assay: Confirmatory Screen for Target Class Profiling of Small Molecule Inhibitors of Methyltransferases (AID 1745852); on activity change, negative = inhibition: on the % scale 0 is the no-effect control and ±100 the full control effect
For assay [1], the target named is Catechol O-methyltransferase (Homo sapiens) (UniProt P21964). As to conditions: MTase-Glo luminescence, SAH detection, recombinant enzyme; measured here: COMT max response; stronger effect = lower value.
Chain of Catechol O-methyltransferase (Homo sapiens) (P21964 whole entry, looked up): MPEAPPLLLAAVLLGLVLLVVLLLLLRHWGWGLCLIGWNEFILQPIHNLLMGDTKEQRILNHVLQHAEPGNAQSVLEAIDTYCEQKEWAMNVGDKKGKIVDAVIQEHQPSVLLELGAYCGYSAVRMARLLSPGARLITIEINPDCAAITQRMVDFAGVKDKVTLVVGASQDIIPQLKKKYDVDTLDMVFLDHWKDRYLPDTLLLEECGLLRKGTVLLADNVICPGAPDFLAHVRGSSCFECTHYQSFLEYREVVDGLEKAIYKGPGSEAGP
Assay [2] deals with Guanidinoacetate N-methyltransferase (Homo sapiens) (UniProt Q14353). As to conditions: activity change, negative = inhibition: at 57.3 µM (top of the series) unless noted.
Assay [3] has as its target Nicotinamide N-methyltransferase (Homo sapiens) (UniProt P40261). To be noted: MTase-Glo luminescence, SAH detection, recombinant enzyme; measured here: NNMT max response; stronger effect = lower value.
For assay [4], the target named is Phenylethanolamine N-methyltransferase (Homo sapiens) (UniProt P11086). As to conditions: MTase-Glo luminescence, SAH detection, recombinant enzyme; measured here: PNMT max response; stronger effect = lower value.
Chain of Phenylethanolamine N-methyltransferase (Homo sapiens) (P11086 whole entry, looked up): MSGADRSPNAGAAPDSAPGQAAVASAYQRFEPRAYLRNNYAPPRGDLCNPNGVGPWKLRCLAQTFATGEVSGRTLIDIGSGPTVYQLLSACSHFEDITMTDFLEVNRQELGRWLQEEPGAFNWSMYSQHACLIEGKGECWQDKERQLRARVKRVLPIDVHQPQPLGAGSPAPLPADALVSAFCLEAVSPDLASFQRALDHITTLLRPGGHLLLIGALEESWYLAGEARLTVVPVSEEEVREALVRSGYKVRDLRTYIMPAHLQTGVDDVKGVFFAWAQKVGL

The source made the active and inactive calls. The call rests on the fitted dose curve.
Potency means the concentration at half of the fitted maximal effect.

Chain of Nicotinamide N-methyltransferase (Homo sapiens) (P40261 whole entry, looked up): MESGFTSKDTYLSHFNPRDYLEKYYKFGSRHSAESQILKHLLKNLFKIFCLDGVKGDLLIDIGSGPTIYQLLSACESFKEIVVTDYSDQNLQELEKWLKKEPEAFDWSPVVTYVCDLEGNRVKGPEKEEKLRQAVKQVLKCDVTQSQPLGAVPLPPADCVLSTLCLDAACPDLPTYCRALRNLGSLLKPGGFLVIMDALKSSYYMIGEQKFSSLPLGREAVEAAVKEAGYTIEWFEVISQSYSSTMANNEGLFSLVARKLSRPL

Regarding `Cc1cnc(C2CC2)n1C1CCCN(Cc2ccccc2)C1` (stereo not given), the results for the activity in assay [1], in assay [3] and in assay [4] were 3.04%, -1.39% and 0.832%, respectively. Besides, in assay [2], the activity change, negative = inhibition was determined as 5.24%.
On to `Cc1cc(C)c(CNC(=O)c2cc(-c3cnn(C)c3C)cc3c2OCCN3C)c(=O)[nH]1`, for which the activity in assay [1] was -62.4%; in assay [3] it was -51.4%; in assay [4], -75.2%. In addition, the Potency in assay [2] was 39.3 µM (active).
For `COCc1nc2nc(-c3ccccc3)c(-c3ccc(O)c(F)c3)cc2n1C`, the activity is -38% in assay [1], -53% in assay [3] and -59.9% in assay [4]. The Potency in assay [2] is 39.3 µM (active).
For `Cc1cnc(C2CCC2)n1C1CCN(C(=O)CCC2CCCC2)CC1`, the results for the activity in assay [1], in assay [3] and in assay [4] were -8.04%, -13.3% and -7.48%, respectively. For the same molecule, the activity change, negative = inhibition in assay [2] was -7.84%.
The like results for `CCOC(=O)C1CCCN(S(=O)(=O)c2ccc3[nH]c(=O)[nH]c3c2)C1` (stereo not given) were, in that order, 2.57%, -6.43%, -50.4% and 0%.
The like results for `COc1ccc(-c2nnc3n(CCc4ccccc4)c(=O)c4ccccc4n23)c(OC)c1` were, in that order, -4.93%, -9.89%, -5.15% and -5.05%.
For `COc1ccc(OCc2cc(C(=O)NC(CO)C(C)C)no2)c2ccccc12` (stereo not given), the activity in assay [1] was 3.87%; in assay [3] it was 5.13%; in assay [4] it was 0.331%. Besides, the activity change, negative = inhibition in assay [2] turned out to be 1.38%.
In the case of `CC(=O)Nc1ccc2c(c1)C1C=CCC1C(c1ccccc1F)N2` (stereo not given), the activity in assay [1] was -18.4%; in assay [3] it was -12.1%; in assay [4], -27.7%. Also, the Potency in assay [2] is 42.9 µM (active).
In the case of `O=C1c2ccccc2C(=O)c2cc(S(=O)(=O)NCCO)ccc21`, the activity is -11% in assay [1], -0.735% in assay [3] and -29.7% in assay [4]. The activity change, negative = inhibition in assay [2] came to 0%.
The like results for `CC(C)Cn1c(=O)c2ccccc2n2c(CCC(=O)N3CCN(Cc4ccccc4)CC3)nnc12` were, in that order, 0.0224%, -55.9%, -3.34% and 2.81%.
